Molecules are shown by their SMILES. Screen size: about 65,000 compounds; about 2,100 (3.2%) showed an effect of 50% or more. The median lay at about -52%. The entries come from a sample that favours strong results as a whole.

The test relates to Plasmodium falciparum. The test can be described thus: Screen against P. falciparum Asexual Blood Stage (ABS), at 5uM. Conditions: tested at 5 uM. It counts as functional, Dd2.
With `c1ccc(C2Cn3ccnc3CN2Cc2ncc[nH]2)cc1` (configuration not stated), the INHIBITION was -116%.

Take `CCn1cc(S(=O)(=O)N2CCCCCC2c2cc(C)on2)cn1` (configuration not stated): the INHIBITION is recorded as 16.1%.

Turning to `COc1cc(F)c(S(=O)(=O)N2CCN(C)Cc3ccccc32)cc1OC`, the INHIBITION is listed as 13.8%.

As to `CCNCCOc1ccc(-c2cc(N)nc3[nH]ccc23)cc1`, the INHIBITION was 51.3%.

Consider `CCn1cc(CN2CCC(c3[nH]ncc3S(C)(=O)=O)C2)cn1` (configuration not stated), for which the INHIBITION amounted to -44%.

In the case of `COCCOCC(=O)N1C[C@@H]2CC[C@H](Oc3ccccc3)[C@@H]2C1`, the INHIBITION is -114%.

Consider `Cc1nc(C)n(CC2CCCN(CC(=O)Nc3cccnc3)C2)n1` (configuration not stated), for which the INHIBITION is reported as -133%.

Regarding `Cn1cnc2c1CCN(Cc1csc(-c3ccccc3F)n1)C2`, the INHIBITION was -58%.

Consider `COCC1CN(S(=O)(=O)Cc2ccccc2)Cc2c1cnn2C` (configuration not stated), for which the INHIBITION is given as -54.3%.

`COc1ccccc1C1(C(=O)NCCN2CCCCC2)CCOCC1`: the INHIBITION is -35.3%.

On to `CCCn1nccc1NC(=O)CN1CCc2cnc(C(C)C)nc2C1`, for which the INHIBITION is recorded as -4.64%.

Take `CC(C)(C(=O)NCC(N)=O)c1ccccc1F`: the INHIBITION was -60.2%.

As to `CCCNC(c1cccnc1)c1ccc(F)c(C)c1` (configuration not stated), the INHIBITION is given as 57.9%.

With `Cc1ccc(OCC(O)CN2CCc3c(ncn3C3CC3)C2)cc1` (configuration not stated), the INHIBITION was -28.3%.

With `O=C(NCC1CCS(=O)(=O)C1)N1CCN(c2cnccn2)CC1` (configuration not stated), the INHIBITION stood at -123%.

On to `CCCS(=O)(=O)NCc1nc(C)cc(N2CCCC2)n1`, for which the INHIBITION was -76.8%.

On to `CN(C(=O)c1ccc(S(=O)(=O)NC(C)(C)C)cc1)C1(C#N)CCC1`, for which the INHIBITION is on record as 5.67%.

For the compound `Cn1cc(CNC(=O)C2CCCN(Cc3cccc(F)c3)C2)cn1` (configuration not stated), the INHIBITION is on record as -59.1%.

Turning to `CN(C)c1nc2c(c(N(C)Cc3n[nH]c4c3CCCCC4)n1)CCNC2`, the INHIBITION was 40%.

On to `Cc1ccc(CCNc2nc(-c3ccncc3)nc3c2CCNCC3)o1`, for which the INHIBITION is reported as -88.2%.

For `CCCN1CCC(c2nc3ccc(-c4cccc(OC)c4)cn3n2)CC1`, the INHIBITION is given as -23.2%.

On to `COc1cc2c(cc1CNCc1cccnc1-n1cccn1)OC(C)C2` (configuration not stated), for which the INHIBITION is on record as 20.8%.

With `O=C(Cc1ccncc1)N1CCC2(CC1)CC(c1ccccc1)CO2` (configuration not stated), the INHIBITION was -26.8%.

Regarding `COCC1Cn2nnc(-c3cnn(C)c3)c2CN1Cc1ccco1` (configuration not stated), the INHIBITION is given as -88.9%.

On to `Cc1cc(C)c(CNC(=O)NCCC2CCCO2)c(=O)[nH]1` (configuration not stated), for which the INHIBITION came out at 20.5%.

In the case of `Cc1nn(C)c(N2CCOCC2)c1CNCc1ccnc(N(C)C)c1`, the INHIBITION is given as -24.8%.

As to `CCN1C[C@@H]2[C@@H](OC)CCN(S(=O)(=O)c3ccccc3)[C@@H]2C1`, the INHIBITION was 33.8%.

As to `COc1cc(CCC(=O)N2CCC(c3cc4ncccc4[nH]3)CC2)on1`, the INHIBITION turned out to be -0.239%.

As for `COc1ccc([C@@H]2CN(Cc3cccnc3N)C[C@H]2NC(C)=O)cc1`, the INHIBITION was -59.7%.

With `CCC(=O)N(CCC(=O)O)Cc1ccc(F)c(F)c1`, the INHIBITION is -62.6%.

`Cc1cc(C(F)(F)F)nc(CNC(=O)CCn2cccn2)n1`: the INHIBITION was -223%.

In the case of `c1ccc(-c2nc3c(c(NCCc4c[nH]cn4)n2)CCNC3)cc1`, the INHIBITION was 51.1%.

With `O=S(=O)(Cc1ccccc1F)NCCCN1CCCCC1`, the INHIBITION is given as 19.9%.

For `CS(=O)(=O)N1CCC2(CC1)CN(CC1CCOC1)c1ccccc12` (configuration not stated), the INHIBITION amounted to -50.1%.

As to `O=C([C@H]1CCCO1)N1CCC2(CCCN(CCOc3ccccc3)C2)C1` (some centres not stated), the INHIBITION is on record as -41%.

On to `CCCn1ncc(-c2ccnc(N[C@@H]3C[C@H]4CC[C@@H]3C4)n2)c1C`, for which the INHIBITION was -34.5%.

For `CC(=O)N1CCN(C[C@H]2CC[C@@H](Cc3ccc4ncccc4c3)O2)CC1`, the INHIBITION was -16.4%.

For the compound `CN1C(Cn2cccn2)C[C@@H]2CN(C(=O)c3cccc(C#N)c3)CC[C@@H]21` (some centres not stated), the INHIBITION turned out to be -95.8%.

With `CC(C)c1nc(N2CCC(N3CCCCCC3)CC2)c2cnn(C)c2n1`, the INHIBITION amounted to 51.9%.

On to `Cc1cc(-c2nn(C)c(Cl)c2CN2Cc3ccccc3C(O)C2)no1` (configuration not stated), for which the INHIBITION is 53.8%.

As for `CNC(=O)CN1CCC(OCc2ccc(Cl)c(Cl)c2)CC1`, the INHIBITION is reported as -0.573%.

Take `O=C(c1cccc(Cn2ccnc2)c1)N1CCCC(n2cccn2)C1` (configuration not stated): the INHIBITION was found to be 61.4%.

For `COc1ccc(CNC(C)c2cccc(Br)c2)c(OC)c1OC` (configuration not stated), the INHIBITION is 67.1%.

Take `Cc1cccc(N2CCC3(CCN(Cc4ccccn4)CC3)CC2)n1`: the INHIBITION came out at 63.8%.

Turning to `CN1CC[C@]2(CN(CC3CCOC3)C[C@H]2c2ccccc2)C1=O` (some centres not stated), the INHIBITION is given as -65.9%.

`CC(C)(C(=O)NCC1CCN(Cc2cccnc2)C1)c1ccccc1` (configuration not stated): the INHIBITION amounted to 53.2%.

On to `COc1ccc(-c2cnc(N)nc2C2CCCNC2)cc1` (configuration not stated), for which the INHIBITION is -91.8%.

On to `Cc1cc(C[C@@H]2CCC[C@H]2NCc2ccccc2F)on1`, for which the INHIBITION was -4.92%.

Turning to `CCN(C)CC(=O)N1CCc2nc(NC)nc(C(=O)N3CCCC3)c2C1`, the INHIBITION is recorded as -14.4%.

In the case of `Cc1cc2c(N3CCC(N(C)CCc4cnn(C)c4)CC3)ncnc2s1`, the INHIBITION is listed as -30.9%.

Regarding `CC(C)C(=O)NCCC(=O)N1CCN(c2ccccn2)CC1`, the INHIBITION is reported as -172%.

On to `CCn1cc(CN2CCN(Cc3cc(C)cc(C)c3)C(=O)C2)cc1C#N`, for which the INHIBITION was found to be 68.4%.

For the origin of these results see ChEMBL document CHEMBL4513216, “Probing the Open Global Health Chemical Diversity Library for Multistage-Active Starting Points for Next-Generation Antimalarials” (ACS Infect Dis, 2020).
